The text below walks through data of PubChem BioAssay AID602143 (Vanderbilt Specialized Chemistry Center, 2011).

Values joined by “and” are separate entries in the source; they are usually repeats but may differ in a detail not shown here. Equal entries are not always repeated. A number with no mark means an inactive call. Active and inactive are the calls of the source. Cut-off read from the data, not from the text of the source: active = remaining activity below about 50%; inactive = the rest.

For the test, the target named is Phospholipase D2 (Homo sapiens) (UniProt O14939). Description: PLD2 inhibitors in cells, cell-based, HEK293, single concentration (AID 602143).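 Note: tested at 200 nM.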 Conditions: HEK293 cellular PLD2 activity, percent of control; active compounds read low.
Sequence of Phospholipase D2 (Homo sapiens) (O14939 whole entry, looked up): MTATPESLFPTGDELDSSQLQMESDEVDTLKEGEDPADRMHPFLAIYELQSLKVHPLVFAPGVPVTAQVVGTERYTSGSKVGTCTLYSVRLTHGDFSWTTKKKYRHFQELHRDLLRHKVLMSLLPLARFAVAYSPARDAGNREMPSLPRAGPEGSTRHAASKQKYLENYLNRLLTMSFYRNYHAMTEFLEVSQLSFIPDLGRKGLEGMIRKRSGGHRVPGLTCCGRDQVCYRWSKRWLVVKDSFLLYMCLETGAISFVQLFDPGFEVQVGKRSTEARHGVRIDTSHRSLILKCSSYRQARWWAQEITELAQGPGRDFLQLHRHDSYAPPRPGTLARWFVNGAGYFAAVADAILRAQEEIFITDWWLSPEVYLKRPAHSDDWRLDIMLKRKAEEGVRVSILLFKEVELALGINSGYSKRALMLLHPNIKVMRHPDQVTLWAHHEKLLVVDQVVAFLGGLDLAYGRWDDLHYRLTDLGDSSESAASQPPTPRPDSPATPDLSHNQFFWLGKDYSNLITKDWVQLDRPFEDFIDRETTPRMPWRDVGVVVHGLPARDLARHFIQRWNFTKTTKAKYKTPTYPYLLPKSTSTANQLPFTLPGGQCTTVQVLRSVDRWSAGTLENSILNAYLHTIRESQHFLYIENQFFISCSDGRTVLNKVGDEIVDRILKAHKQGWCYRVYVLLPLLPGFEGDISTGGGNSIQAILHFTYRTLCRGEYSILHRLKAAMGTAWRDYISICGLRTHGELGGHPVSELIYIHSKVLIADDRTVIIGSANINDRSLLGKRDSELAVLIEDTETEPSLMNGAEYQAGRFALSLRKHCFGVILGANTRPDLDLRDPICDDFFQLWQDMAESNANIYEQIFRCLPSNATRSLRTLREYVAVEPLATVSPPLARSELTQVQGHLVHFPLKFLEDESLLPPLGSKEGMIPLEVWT
Sequence of Phospholipase D2 (Homo sapiens) (O14939 whole entry, looked up): as above
Consider `COc1ccc(S(=O)(=O)NCCN2CCC(n3c(=O)[nH]c4ccccc43)CC2)cc1OC`, for which the remaining activity was 77.1%.
The same measure for `O=C(NCCN1CCC(n2c(=O)[nH]c3ccccc32)CC1)c1ccc2c(c1)CCCC2`: 96.1%.
Regarding `O=c1[nH]c2ccccc2n1C1CCN(CCNC(=S)Nc2cccc3ccccc23)CC1`, the remaining activity is 100%.
In the case of `O=C(NCCN1CCC(C(=O)NCc2ccc(Cl)cc2)CC1)c1ccc2ccccc2c1` it was 106%; in that of `C[C@H](CN1CCC(n2c(=O)[nH]c3cc(Cl)ccc32)CC1)NC(=O)c1cc2ccccc2[nH]1`, 25% (active).
In the case of `O=C(N[C@@H](Cc1ccccc1)CN1CCC(n2c(=O)[nH]c3ccccc32)CC1)c1ccc2ccccc2c1` it was 96.7%; in that of `O=C(NCCN1CCC2(CC1)CNCc1ccccc12)c1cnc2ccccc2c1`, 97.1%; in that of `O=c1[nH]c2ccccc2n1C1CCN(CCNC(=S)Nc2ccccn2)CC1`, 72.7%.
In the case of `Cn1c(C(=O)NCCN2CCN(c3ccncc3)CC2)cc2ccccc21`, the remaining activity is 109%.
The same measure for `Cc1ccc(C(=O)NCCN2CCN(c3ccccn3)CC2)cc1`: 107%; for `O=C(NCCN1CCC(c2nc3ccccc3[nH]2)CC1)c1cnc2ccccc2c1`: 80.6%.
In the case of `C[C@@H](CN1CCC(n2c(=O)[nH]c3cc(Br)ccc32)CC1)NC(=O)c1ccc(F)cc1` it was 80.4%; in that of `O=C(NCCN1CCC(n2c(=O)[nH]c3ccccc32)CC1)c1cc([N+](=O)[O-])cc([N+](=O)[O-])c1`, 102%; in that of `O=C(NCCN1CCC(n2c(=O)[nH]c3cc(I)ccc32)CC1)c1ccc(Cl)cc1`, 36.7% (active).
As for `O=C(NCCN1CCC(n2c(=O)[nH]c3ccccc32)CC1)c1cccc(Cl)n1`, the remaining activity is 75.4%.
In the case of `CCS(=O)(=O)NCCN1CCC(n2c(=O)[nH]c3ccccc32)CC1`, the remaining activity is 100%.
In the case of `C[C@H](CN1CCC2(CC1)CNCc1ccccc12)NC(=O)c1ccc2ccccc2c1` it was 110%; in that of `C[C@@H](CN1CCC2(CC1)CCN(C)C2=O)NC(=O)c1ccc2ccccc2c1`, 135%; in that of `C[C@@H](NC(=O)NCCN1CCC(n2c(=O)[nH]c3ccccc32)CC1)c1ccccc1`, 107% and 123%.
`C[C@H](CN1CCC(n2nnc3ccccc32)CC1)NC(=O)c1cnc2ccccc2c1`: the remaining activity was 68.5%.
`COc1cccc(N2CCN(CCNC(=O)c3ccc(F)cc3)CC2)c1`: the remaining activity is 100%.
The same measure for `Cn1c(C2CCN(CCN)CC2)nc2ccccc21` (tested in a mixture with another compound): 117%.
The same measure for `O=C(NCCN1CCC(n2c(=O)[nH]c3ccccc32)CC1)c1ccc2cccc3c2c1CC3`: 98%; for `C[C@H](CN1CCC2(CC1)CNc1ccccc12)NC(=O)c1ccc2ccccc2c1`: 53.8%; for `O=C(NCCN1CCC2(CCc3ccccc32)CC1)c1cnc2ccccc2c1`: 100%.
In the case of `C=CCCCCCCCCC(=O)NCCN1CCC(n2c(=O)[nH]c3ccccc32)CC1` it was 65.3%; in that of `O=C(NCCN1CCC(n2c(=O)[nH]c3ccccc32)CC1)c1cc2ccc3ccccc3c2c2ccccc12`, 109%.
For the molecule `O=C(NCCN1CCC(n2c(=O)[nH]c3ccc(F)cc32)CC1)c1cccc2c1C(=O)c1ccccc1-2`, the remaining activity is 0% (active).
The same measure for `O=C(NCCN1CCC2(CCc3ccccc32)CC1)[C@H]1C[C@@H]1c1ccccc1`: 99.8%; for `C[C@@H](CN1CCC(n2c(=O)[nH]c3ccccc32)CC1)NC(=O)CCc1ccc(F)cc1`: 48.9% (active); for `O=c1[nH]c2ccccc2n1C1CCN(CCNS(=O)(=O)c2ccc(OC(F)(F)F)cc2)CC1`: 81%.
The same measure for `C[C@@H](CN1CCC(n2c(=O)[nH]c3cc(I)ccc32)CC1)NC(=O)C1CC1c1ccccc1` (some centres undefined): 99.2%; for `O=C(NCCN1CCC(n2c(=O)[nH]c3ccccc32)CC1)Nc1cccc(F)c1`: 87.9%.
The same measure for `O=C(CCN1CCC(n2c(=O)[nH]c3ccccc32)CC1)NCc1ccc(Cl)cc1`: 85.2%.
In the case of `CC(C(=O)NCCN1CCC(n2c(=O)[nH]c3ccccc32)CC1)(c1ccccc1)c1ccccc1`, the remaining activity is 65.3%.
In the case of `O=c1[nH]c2ccccc2n1C1CCN(CCN2CCCC2)CC1` it was 93.8%.
With `C[C@@H](CN1CCC2(C=Cc3ccccc32)CC1)NC(=O)c1cnc2ccccc2c1`, the remaining activity is 77.4%.
For `O=C(NCCN1CCC(n2c(=O)[nH]c3ccccc32)CC1)Nc1cccc(C(F)(F)F)c1`, the remaining activity was 131%.
`O=c1[nH]c2ccccc2n1C1CCN(CCNS(=O)(=O)c2ccccc2Br)CC1`: the remaining activity was 75.8%.
